The nature of test [1]: cAMP Responsive Elements (CRE) small molecule antagonists, cell-based qHTS assay: qHTS cell viability counter screen (AID 2060913). Also: nearly all actives have a fitted effect of over 40% in size. Summed up:
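HEK293T CRE-bla, 2,000 cells/well, 18 h preincubation; cpd in DMSO + NKH477 0.25 uM final, 3 h 37 C/5% CO2; LiveBLAzer 2 h RT, then CellTiter-Glo 30 min RT, luminescence.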

A short description of test [2]: cAMP Responsive Elements (CRE) small molecule agonists, cell-based qHTS assay: qHTS cell viability counter screen (AID 2060914). Also: nearly all actives have a fitted effect of over 50% in size. Summed up: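 Cytotoxicity was measured as ATP luminescence (CellTiter-Glo, 30 min at room temperature) in the same wells as the CRE-bla FRET read-out. HEK293T CRE-bla cells had 3 h compound exposure at 37C/5% CO2.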

Structures are written as SMILES. Results filed as inconclusive are left out. Where a call stands in place of a potency, no number is given. The source made the active and inactive calls. Calls follow the shape of the dose curve; as a rule, active = well fitted cell-killing curve with a large enough effect in the repeat runs; inconclusive = weak or mixed curves, or effect the other way; inactive = flat fitted curve, though single readings scatter.

As for `C[N+](C)(C)CC[N+]1(C)Cc2c(Cl)c(Cl)c(Cl)c(Cl)c2C1`, the Potency result in test [1] and in test [2] was “inactive” throughout.

On to `COC(=O)CCCCC(=O)O`, for which the Potency entry in test [1] and in test [2] was “inactive” throughout.

Take `CC(=O)c1ccccc1O`: the Potency result in test [1] and in test [2] was “inactive” in each case.

In the case of `OCCN1CCN(CCCN2c3ccccc3Sc3ccc(C(F)(F)F)cc32)CC1`, the Potency result in test [1] and in test [2] was “inactive” throughout.

Turning to `CC(C)c1ccc(C(=O)N=C(N)N)cc1S(C)(=O)=O`, the Potency entry in test [1] and in test [2] was “inactive” in each case.

For the compound `Oc1ccc2cc(SSc3ccc4cc(O)ccc4c3)ccc2c1`, the Potency result in test [1] and in test [2] was “inactive” each time.

For the origin of these results see PubChem BioAssay (Tox21).
